These results are taken from PubChem BioAssay.

The nature of assay [1]: antimalarial activity against Dd2 strain (AID 2302;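 active = growth inhibition above 50% at the single 2 µM test dose, taken to imply half-maximal potency below 2 µM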;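 also: 0% = DMSO untreated growth and 100% = chloroquine plus artemisinin killed control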). To be noted: P. falciparum Dd2 in RBCs, LDH growth readout, 72 h; at 2 µM; hits give high values.
Assay [2] in a line: human hepatoma cell viability loss – ATP luminescence, cytotoxicity control for P. falciparum antimalarial project, primary screen (AID 2303;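 active = inhibition above 50%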;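 also: 0% = DMSO wells and 100% = digitonin-killed cells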). To be noted: HepG2 viability, 24-48 h, at 10 µM, hits give high values.
The target of assay [3] is L-lactate dehydrogenase (Plasmodium falciparum (isolate CDC / Honduras)) (UniProt Q27743). Briefly: PfLDH activity inhibition – cell lysate, 3D7 strain, counter-screen for P. falciparum growth inhibition project (AID 2304).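 Also: 0% = vehicle and 100% = reference inhibitor.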 To be noted: P. falciparum 3D7 crude extract, LDH APAD/NBT absorbance; at 2 µM; hits give high values. For orientation: The purpose of a counterscreen is to sort out artefacts and off-target activity.
L-lactate dehydrogenase (Plasmodium falciparum (isolate CDC / Honduras)), sequence (Q27743 whole entry, looked up): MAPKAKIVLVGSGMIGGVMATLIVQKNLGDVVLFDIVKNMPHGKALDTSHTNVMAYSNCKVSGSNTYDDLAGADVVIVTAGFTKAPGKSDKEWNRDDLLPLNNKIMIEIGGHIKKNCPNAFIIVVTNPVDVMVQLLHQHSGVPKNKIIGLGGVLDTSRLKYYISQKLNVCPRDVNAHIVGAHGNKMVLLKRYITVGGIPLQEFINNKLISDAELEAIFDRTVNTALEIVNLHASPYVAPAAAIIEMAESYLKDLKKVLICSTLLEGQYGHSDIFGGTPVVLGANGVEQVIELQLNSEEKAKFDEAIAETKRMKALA

A short description of assay [4]: inhibition of 3D7 malaria parasite growth – strain 3D7 (AID 2306).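 Also: 0% = DMSO wells and 100% = chloroquine plus artemisinin control wells.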 To be noted: P. falciparum 3D7 erythrocytic growth, LDH absorbance, 72 h; at 2 µM; hits give high values.
Assay [5] concerns the target Calcium-dependent protein kinase 1 (Plasmodium falciparum (isolate 3D7)) (UniProt P62344). Nature of the assay: PfCDPK1 kinase inhibitors, biochemical, TCAMS library (AID 1159585; cut-off not given, nearly all actives have IC50 up to about 0.98 µM;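 also: inhibitors leave more ATP so luminescence rises with inhibition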). To be noted: recombinant PfCDPK1, Kinase-Glo ATP depletion luminescence. (In general: Kinase-Glo reads ATP consumption through a luciferase reaction.)
The target in assay [6] is Plasmodium falciparum protein kinase 6 (PK6, PF3D7_1337100) (UniProt Q8IDW1). Briefly: PfPK6 kinase inhibitors, biochemical, TCAMS library (AID 1159586). To be noted: recombinant PfPK6, Kinase-Glo ATP depletion luminescence.
Plasmodium falciparum protein kinase 6 (PK6, PF3D7_1337100), sequence (Q8IDW1 1-305): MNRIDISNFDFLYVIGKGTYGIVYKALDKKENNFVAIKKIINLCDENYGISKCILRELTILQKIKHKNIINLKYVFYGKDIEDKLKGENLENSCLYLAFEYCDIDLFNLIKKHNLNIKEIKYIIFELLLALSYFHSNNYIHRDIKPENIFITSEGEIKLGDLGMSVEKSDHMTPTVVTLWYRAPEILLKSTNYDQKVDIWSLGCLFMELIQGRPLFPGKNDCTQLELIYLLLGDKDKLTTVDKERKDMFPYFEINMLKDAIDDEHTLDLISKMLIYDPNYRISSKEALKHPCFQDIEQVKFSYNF
In assay [7] the target is Protein kinase 7 (PK7), Plasmodium falciparum 3D7 (PF3D7_0213400) (UniProt Q7YTF7). Nature of the assay: inhibition of Plasmodium PK7 catalytic activity – biochemical, TCAMS antimalarial set, Kinase-Glo luminescence (AID 1159587). To be noted: recombinant PfPK7, Kinase-Glo ATP depletion luminescence.
Protein kinase 7 (PK7), Plasmodium falciparum 3D7 (PF3D7_0213400), sequence (Q7YTF7 1-343): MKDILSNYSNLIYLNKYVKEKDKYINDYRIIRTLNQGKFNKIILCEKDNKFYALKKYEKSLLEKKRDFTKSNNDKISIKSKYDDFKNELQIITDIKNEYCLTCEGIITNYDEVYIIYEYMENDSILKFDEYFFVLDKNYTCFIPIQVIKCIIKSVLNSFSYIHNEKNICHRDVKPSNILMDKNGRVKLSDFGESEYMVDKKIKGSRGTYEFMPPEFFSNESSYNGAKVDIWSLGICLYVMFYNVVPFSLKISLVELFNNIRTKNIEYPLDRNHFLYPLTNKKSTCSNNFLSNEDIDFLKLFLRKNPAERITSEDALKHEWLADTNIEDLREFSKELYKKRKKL
The target of assay [8] is Calcium-dependent protein kinase 4 (Plasmodium falciparum (isolate 3D7)) (UniProt Q8IBS5). Nature of the assay: PfCDPK4 kinase inhibitors, biochemical, TCAMS library (AID 1159588; cut-off not given, nearly all actives have IC50 up to about 0.91 µM). As to conditions: recombinant PfCDPK4, Kinase-Glo ATP depletion luminescence.
Calcium-dependent protein kinase 4 (Plasmodium falciparum (isolate 3D7)), sequence (Q8IBS5 whole entry, looked up): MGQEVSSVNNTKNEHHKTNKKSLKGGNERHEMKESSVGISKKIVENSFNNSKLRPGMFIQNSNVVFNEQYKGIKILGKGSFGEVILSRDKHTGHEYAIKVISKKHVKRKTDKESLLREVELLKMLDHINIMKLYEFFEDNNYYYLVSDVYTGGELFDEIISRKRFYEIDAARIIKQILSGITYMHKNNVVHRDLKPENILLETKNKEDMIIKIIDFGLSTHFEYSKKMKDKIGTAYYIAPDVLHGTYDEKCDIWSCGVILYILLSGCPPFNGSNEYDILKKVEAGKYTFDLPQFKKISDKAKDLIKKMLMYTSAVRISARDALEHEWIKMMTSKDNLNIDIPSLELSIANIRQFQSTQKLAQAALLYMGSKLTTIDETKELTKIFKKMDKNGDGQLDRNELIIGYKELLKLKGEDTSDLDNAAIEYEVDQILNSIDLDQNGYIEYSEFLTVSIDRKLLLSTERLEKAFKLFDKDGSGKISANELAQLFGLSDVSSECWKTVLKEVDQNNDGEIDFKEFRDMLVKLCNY

Values without a mark were called inactive. For some of these results: Results with a measured potency or affinity are listed apart. Calls of active or inactive are those of the source. Unless noted, no rule for the calls is given here.

Calcium-dependent protein kinase 1 (Plasmodium falciparum (isolate 3D7)), sequence (P62344 whole entry, looked up): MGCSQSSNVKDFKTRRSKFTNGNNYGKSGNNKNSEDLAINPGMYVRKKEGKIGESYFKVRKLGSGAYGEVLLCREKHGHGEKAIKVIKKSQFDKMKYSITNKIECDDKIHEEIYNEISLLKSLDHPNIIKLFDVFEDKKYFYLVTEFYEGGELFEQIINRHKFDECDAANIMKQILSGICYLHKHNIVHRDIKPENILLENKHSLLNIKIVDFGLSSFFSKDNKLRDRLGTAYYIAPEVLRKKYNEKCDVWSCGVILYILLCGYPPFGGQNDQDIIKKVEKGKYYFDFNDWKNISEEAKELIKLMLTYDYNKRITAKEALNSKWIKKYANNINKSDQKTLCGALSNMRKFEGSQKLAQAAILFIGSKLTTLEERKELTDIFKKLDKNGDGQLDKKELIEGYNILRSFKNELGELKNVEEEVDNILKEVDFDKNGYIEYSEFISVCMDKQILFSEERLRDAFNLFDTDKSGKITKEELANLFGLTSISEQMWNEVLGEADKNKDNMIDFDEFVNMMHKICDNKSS

In the case of `O=C1SC(=Cc2ccc(O)c(O)c2)C(=O)N1c1ccccc1`, the figures for the growth inhibition in assay [1] and in assay [4] were 17% and 91% (active), respectively. In addition, the inhibition (usually the change of the read-out against control, counted positive when it falls) in assay [2] was 12%; in assay [3], -5%. Further, the result in assay [5], in assay [6], in assay [7] and in assay [8] was inactive.
Regarding `O=C(Nc1cccnc1)c1cc(C(=O)Nc2cccnc2)cc([N+](=O)[O-])c1`, the growth inhibition in assay [1] and in assay [4] was 100% (active) each time. The inhibition in assay [2] was -12%; in assay [3] it was -2%. For the same molecule, the result in assay [5], in assay [6], in assay [7] and in assay [8] was inactive.
Regarding `COc1ccccc1C1CCN(C2CCC(NC(=O)c3ccc4nc(-c5ccc(C)cc5)[nH]c4c3)CC2)CC1` (stereo not given), the growth inhibition is 100% (active) in assay [1] and 101% (active) in assay [4]. Also, the figures for the inhibition in assay [2] and in assay [3] were 100% (active) and 4%, respectively. For the same molecule, the outcome in assay [5], in assay [6], in assay [7] and in assay [8] was inactive.
Take `Cc1cc(NCC(C)C)c2[nH]nc(-c3ccccc3)c2n1`: the growth inhibition in assay [1] was 30%; in assay [4], 99% (active). For the same molecule, the inhibition in assay [2] is 9%; in assay [3], 2%. Further, the outcome in assay [5], in assay [6], in assay [7] and in assay [8] was inactive.
As to `COc1cccc(C2CCN(CCN3CCC(NC(=O)c4ccc(-c5ccc(C#N)cc5)cc4)CC3)CC2)c1`, the growth inhibition in assay [1] is 47%; in assay [4] it was 98% (active). Besides, the values for the inhibition in assay [2] and in assay [3] were 28% and 6%, respectively. Further, the outcome in assay [5], in assay [6], in assay [7] and in assay [8] was inactive.
Take `O=C(Nc1cccc(F)c1)N(Cc1ccc(-c2cccc(CN3CCNCC3)c2)cc1)C1CCN(Cc2ccccc2)CC1`: the figures for the growth inhibition in assay [1] and in assay [4] were 54% (active) and 97% (active), respectively. The values for the inhibition in assay [2] and in assay [3] were 13% and -1%, respectively. The result in assay [5], in assay [6], in assay [7] and in assay [8] was inactive.
As for `O=C(Nc1ccc(CN2CCOCC2)cc1)c1ccc(-c2ccc(Cl)cc2)o1`, the growth inhibition in assay [1] is 11%; in assay [4], 98% (active). Further, the figures for the inhibition in assay [2] and in assay [3] were 22% and -6%, respectively. Moreover, the outcome in assay [5], in assay [6], in assay [7] and in assay [8] was inactive.
As to `NC(N)=NN=CC(=O)Nc1ccc(Cl)cc1`, the growth inhibition is 2% in assay [1] and 101% (active) in assay [4]. Besides, the inhibition was 5% in assay [2] and -1% in assay [3]. Further, the outcome in assay [5], in assay [6], in assay [7] and in assay [8] was inactive.
As for `CCCNCc1ccc(-c2ccc(CN(Cc3cnc(C)cn3)C(=O)CC#N)cc2)nc1`, the growth inhibition in assay [1] is -3%; in assay [4], 92% (active). Also, the inhibition was 4% in assay [2] and 5% in assay [3]. In addition, the result in assay [5], in assay [6], in assay [7] and in assay [8] was inactive.
For `CO/C(=C\C=C\c1cc2cc(Cl)c(Cl)cc2[nH]1)C(=O)NCCCN1CCN(c2cccc(OCC(=O)Nc3cccc(C(=O)c4ccccc4)c3)c2)CC1`, the values for the growth inhibition in assay [1] and in assay [4] were 88% (active) and 94% (active), respectively. Besides, the inhibition is 48% in assay [2] and 2% in assay [3]. Moreover, the result in assay [5], in assay [6], in assay [7] and in assay [8] was inactive.
For the molecule `Cc1cc(-c2cccc(CNCCc3ccc(Cl)cc3)c2)cnc1N`, the results for the growth inhibition in assay [1] and in assay [4] were 3% and 90% (active), respectively. The values for the inhibition in assay [2] and in assay [3] were 19% and 0%, respectively. Moreover, the result in assay [5], in assay [6], in assay [7] and in assay [8] was inactive.
`Cc1cccc2[nH]c(-c3cccc(-c4ccc(NC(=O)c5ccoc5)cc4)c3)nc12`: the growth inhibition in assay [1] is 56% (active); in assay [4], 99% (active). Besides, the inhibition in assay [2] is 65% (active); in assay [3] it was -5%. In addition, the result in assay [5], in assay [6], in assay [7] and in assay [8] was inactive.
For the molecule `CN(C)c1cccc2c1nc(-c1ccc3c(c1)CCO3)n2CCNCc1ccccc1`, the values for the growth inhibition in assay [1] and in assay [4] were 85% (active) and 99% (active), respectively. For the same molecule, the figures for the inhibition in assay [2] and in assay [3] were 6% and 0%, respectively. For the same molecule, the outcome in assay [5], in assay [6], in assay [7] and in assay [8] was inactive.
On to `O=C(NCCN1CCN(S(=O)(=O)c2ccc(OC3CCNCC3)c(Br)c2)CC1)c1ccc(Cl)c(Cl)c1`, for which the values for the growth inhibition in assay [1] and in assay [4] were -3% and 89% (active), respectively. Moreover, the inhibition in assay [2] is 1%; in assay [3], -3%. Besides, the outcome in assay [5], in assay [6], in assay [7] and in assay [8] was inactive.
For the molecule `Cc1ccc2nc3c(cc(C(=O)NCCc4ccccc4)c(=N)n3CCCOC(C)C)c(=O)n2c1`, the growth inhibition in assay [1] was 12%; in assay [4], 96% (active). In addition, the inhibition in assay [2] is 15%; in assay [3], 0%. In addition, the outcome in assay [5], in assay [6], in assay [7] and in assay [8] was inactive.
For `Cn1nc(-c2ccc(NC(=O)Nc3cc(C(F)(F)F)ccc3F)cc2)c2cnc(NCCCCN3CCCC3)nc21`, the growth inhibition was 74% (active) in assay [1] and 98% (active) in assay [4]. Further, the inhibition in assay [2] was 88% (active); in assay [3], -3%. Further, the outcome in assay [5], in assay [6], in assay [7] and in assay [8] was inactive.
On to `O=C(Nc1ccc(OC2CCN(Cc3ccc(F)cc3)C2)c(Cl)c1)c1ccsc1` (stereo not given), for which the growth inhibition in assay [1] was 95% (active); in assay [4] it was 98% (active). The figures for the inhibition in assay [2] and in assay [3] were 26% and -3%, respectively. Further, the outcome in assay [5], in assay [6], in assay [7] and in assay [8] was inactive.
Consider `Oc1ccc(CC2CCCN(c3nc(NCCCOc4ccccc4-c4ccccc4)nc(N4CCNCC4)n3)C2)cc1` (stereo not given), for which the results for the growth inhibition in assay [1] and in assay [4] were 77% (active) and 95% (active), respectively. For the same molecule, the figures for the inhibition in assay [2] and in assay [3] were 56% (active) and -4%, respectively. The result in assay [5], in assay [6], in assay [7] and in assay [8] was inactive.
Consider `Cc1c(Cn2nc(Cl)c(N3CCNCC3)cc2=O)cccc1NC(=O)Nc1ccc(-c2ccccc2)cc1`, for which the growth inhibition in assay [1] is 29%; in assay [4], 80% (active). The inhibition in assay [2] is 96% (active); in assay [3], 2%. Besides, the result in assay [5], in assay [6], in assay [7] and in assay [8] was inactive.
On to `Cc1noc(C)c1-c1ccc2c(Nc3ccccc3C(C)(C)C)c(C(=O)NCc3ccccc3)cnc2c1`, for which the growth inhibition is 89% (active) in assay [1] and 99% (active) in assay [4]. In addition, the results for the inhibition in assay [2] and in assay [3] were 20% and -1%, respectively. Besides, the result in assay [5], in assay [6], in assay [7] and in assay [8] was inactive.
